Experimental data from PubChem BioAssay (NCI).
About 83,000 compounds went through this panel and 20% of them were active in at least one assay; those are over-represented in the sample as a whole.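 Step 1: grow cells in 96-well plates. Step 2: add test compound at a single concentration. Step 3: incubate 48 h. Step 4: record percent growth.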 A number with no mark means an inactive call. Active and inactive are the calls of the source. Rule for the calls: active = growth percent below 10; inactive = the rest.

How the values were obtained:
Test in all cases: NCI-60 one-dose screen, 48 h (100 = growth as untreated, 0 = no growth, -100 = all killed)
Conditions in all cases: 10 µM
SK-MEL-2 melanoma = system: SK-MEL-2 melanoma
EKVX NSCLC = system: EKVX NSCLC
SN12C renal = system: SN12C renal
UO-31 renal = system: UO-31 renal
TK-10 renal = system: TK-10 renal
ACHN renal = system: ACHN renal
CAKI-1 renal = system: CAKI-1 renal
A498 renal = system: A498 renal
CCRF-CEM leukemia = system: CCRF-CEM leukemia
MOLT-4 leukemia = system: MOLT-4 leukemia

SMILES | growth (SK-MEL-2 melanoma) | growth (EKVX NSCLC) | growth (SN12C renal) | growth (UO-31 renal) | growth (TK-10 renal) | growth (ACHN renal) | growth (CAKI-1 renal) | growth (A498 renal) | growth (CCRF-CEM leukemia) | growth (MOLT-4 leukemia)
C/C(=C\c1ccc(O)cc1O)c1ccc2ccc(O)cc2[o+]1 | 91.1% | 68.1% | 44.9% | 50.7% | 116% | 45% | 58.5% | 147% | 55.8% | 29.3%
COc1cc(Cn2c(C(F)(F)F)cc3c(Cl)ncnc32)ccn1 | -81.7% (active) | 73% | 51.3% | 68.3% | 97.1% | 74.8% | -57.6% (active) | 103% | -14.3% (active) | 
CN1CCCN(Cc2ccc(C(=O)Nc3cccc(Nc4ccc5cc(O)ccc5n4)c3)cc2C(F)(F)F)CC1 | 111% | 71.1% | 86.8% | 91.7% | 134% | 86.4% | 74.7% | 139% | -9.62% (active) | -6.61% (active)
Cc1ccc(-c2nc3ccc(C(=O)N=Nc4c(O)[nH]c5ccc(Br)cc45)cc3[nH]2)cc1 | 113% | 94.9% | 95.3% | 80.3% | 114% | 101% | 92.7% | 137% | 34.7% | 
CCC(C)S(=O)(=O)c1oc(-c2ccc(C)cc2)nc1S(=O)(=O)c1ccccc1 (stereo not drawn) | -94.9% (active) | -61% (active) | -85.6% (active) | -100% (active) | -99.5% (active) | -100% (active) | -100% (active) | 109% | -46% (active) | 
C=C(c1ccc(OC)c(N)c1)c1cc(C)nc2ccccc12 | -23.7% (active) | 21.5% | 6.5% (active) | 21.4% | 78.1% | 24.5% | 27.1% | 118% | 5.19% (active) | 12.5%
C=C(C)[C@@H]1CC[C@]2(C(=O)OC)CC[C@]3(C)[C@H](CC[C@@H]4[C@@]5(C)CC[C@H](N)C(C)(C)[C@@H]5CC[C@]43C)[C@@H]12 | -75.3% (active) | -95.7% (active) | -92.8% (active) | -100% (active) | -87.8% (active) | -100% (active) | -99.9% (active) | -91.6% (active) | -52.3% (active) | 
C=C(C)[C@@H]1CC[C@]2(COP(=O)(OCC)OCC)CC[C@]3(C)[C@H](CC[C@@H]4[C@@](C)(CCCN)[C@H](C(=C)C)CC[C@]43C)[C@@H]12 | 27.2% | 21.6% | 14.7% | 16.7% | 57.4% | 22.3% | 19.5% | 61.1% | 2.27% (active) | 
O=C(Nc1cccc(C(F)(F)F)c1)c1cncc(C#Cc2cnc3cccnn23)c1 | 61.1% | 54.7% | 35.5% | 30.4% | 97.8% | 55.2% | 71.8% | 171% | 16.5% | 24.3%
COC[C@@H](CC(C)C)N=C1N/C(=C\c2ccc3ncsc3c2)C(=O)N1C | -82.2% (active) | 15% | 9.83% (active) | -19.4% (active) | 27.4% | -1.55% (active) | 2.83% (active) | -15.4% (active) | 7.03% (active) | 9.06% (active)
O=C(N/C(=C1/OCCN1Cc1ccccc1)[P+](c1ccccc1)(c1ccccc1)c1ccccc1)c1ccccc1 | -27.6% (active) | 14.6% | 7.37% (active) | 83.1% | 26.1% | 82.6% | 79.5% | 83% | 13.3% | 20.6%
N#Cc1c(Cl)nc(SCc2ccc(F)cc2)nc1-c1ccc(F)cc1 | 97.9% | 89.1% | 80.9% | 87.1% | 98.2% | 99.5% | 94.9% | 115% | 86.7% | 80.6%
COc1ccc2[nH]c(O)c(N=NC(=O)COc3ccc(NC(=O)Nc4ccc(Cl)cc4)cc3)c2c1 | -8.16% (active) | 84.8% | 15.9% | 90.3% | 106% | 100% | 99.7% | 135% | 8.83% (active) | 
CC(=C(c1ccc(OCCN2CCCCC2)cc1)c1ccc(OCCN2CCCCC2)cc1)c1ccccc1 | 20.2% | 73.6% | 68.6% | 2.17% (active) | 70.4% | 12.7% | 33.7% | 136% | -19.2% (active) | 
O=C(c1ccc(Cl)cc1)C1[C@H](c2ccc(Br)cc2)[C@@H](c2ccccc2)NC12C(=O)Nc1ccc(Br)cc12 (stereo partly drawn) | -93.4% (active) | -61.1% (active) | -97.1% (active) | -75.7% (active) | -78.7% (active) | -39.6% (active) | -93.9% (active) | -17.1% (active) | -7.91% (active) | -33% (active)
CC(=C(c1ccc(OCCCN(C)C)cc1)c1ccc(OCCCN(C)C)cc1)c1ccccc1 | -86.5% (active) | -96.1% (active) | -96.8% (active) | -99.9% (active) | -92% (active) | -99.2% (active) | -100% (active) | -86.4% (active) | -65.9% (active) | 
CNC(=O)c1cc(-c2ccc(NC(=O)Nc3ccc(C)cc3)cc2)nc2cccnc12 | 103% | 99.4% | 101% | 63.9% | 108% | 92.3% | 92.8% | 95.4% | 93.5% | 
COc1ccccc1NCc1ccc(CO)n1-c1ccc(C)cc1 | 104% | 98.9% | 86.8% | 60.3% | 107% | 93.3% | 79.9% | 123% | 86.3% | 
COc1ccc(-c2nc(S(=O)(=O)c3ccccc3)c(S(C)(=O)=O)o2)cc1 | 69.7% | 94.1% | -63.7% (active) | -100% (active) | -99.3% (active) | -100% (active) | -94.2% (active) | 113% | -46.7% (active) | 
N[C@@H](CSSC[C@H](N)C(=O)Nc1ccc(OCC2CCCC2)cc1)C(=O)Nc1ccc(OCC2CCCC2)cc1 | -93% (active) | -90.2% (active) | -98.5% (active) | -100% (active) | -95.5% (active) | -100% (active) | -99.1% (active) | -85.4% (active) | -60.5% (active) | 
CO[C@H]1CSS[C@@H]1Cn1nc(-c2ccc(Oc3ccccc3)cc2)c2c(N)ncnc21 | -34% (active) | 18% | 24.6% | 17.7% | 0.0625% (active) | 10% | 11.3% | 92.8% | -16% (active) | -20.6% (active)
O=C(NO)c1ccc(CN2CCN(c3nc(-c4ccccc4)c4ccccc4n3)CC2)cc1 | 67.4% | 16% | 15.9% | -11.6% (active) | 19.7% | 4.08% (active) | 6.42% (active) | 61.4% | 12% | 22.9%
Cc1ccc(/C(CSc2nnc(-c3c[nH]c4ccccc34)n2-c2ccccc2)=N/O)cc1 | 62.7% | 28.3% | -36.7% (active) | 6.45% (active) | -65.1% (active) | -61.7% (active) | -27.4% (active) | 91.9% | -35% (active) | -27.8% (active)
COc1ccc(CN2[C@H](C(=O)NCc3ccc(C(=O)NO)cc3)Cc3c([nH]c4ccccc34)[C@H]2C2CC2)cc1 | 44.9% | 51.6% | 70.5% | 66.4% | 53.2% | 76.4% | 72.3% | 65% | 28.8% | 26.6%
CC(=O)NS(=O)(=O)c1ccc(NC(=O)CSC2=NC(c3ccccc3)C(C(C)=O)=C(C)N2)cc1 (stereo not drawn) | 115% | 104% | 111% | 91.5% | 116% | 111% | 99.4% | 133% | 95.4% | 109%
O=C1N/C(=N\c2nccs2)S/C1=C\c1cccs1 | 40.7% | 19% | 45.8% | 20.8% | 55.2% | 17.1% | 20.2% | 73.2% | 19.1% | 17%
COc1ccc(-c2c(N)c(=O)n(C)c3ccccc23)cc1 | 77.4% | 52.4% | 52.8% | 29.7% | 118% | 59.4% | 62.1% | 110% | 54.6% | 37.3%
COc1ccc(Nc2nc(N)n(Cc3cccc(Br)c3)n2)cc1 | -35.7% (active) | 6.36% (active) | 14.7% | 0.264% (active) | 24.9% | 1.18% (active) | 8.17% (active) | -19.5% (active) | 10.2% | 9.01% (active)
